This is a sample that favours compounds with a hit; in the whole collection about 6.7% have one here.
Pf Dd2 growth = inhibitors of Plasmodium falciparum Dd2 growth; P. falciparum Dd2 growth, SYBR Green, 72 h; stronger effect = lower value; activity change, % at 10 µM; 94,000 compounds, 2.3% hits; in the data active = activity change below about -80%
T cruzi growth = blocks T. cruzi growth in NIH3T3 culture; 77,000 compounds, 5.9% hits; AID 624255; inhibition, % at 8.34 µM; T. cruzi beta-gal in NIH3T3, GalScreen luminescence, 90 h;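 active = mean inhibition above about 93%, with at least 55% of replicates each passing it, limit read from the data, passing the limit was not always enough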
C diff HTS = blocks growth of Clostridium difficile; Clostridium difficile clinical isolate growth, OD600, 24 h; stronger effect = lower value; growth activity, negative = inhibition, % at 16 µg/mL (by protocol); 86,000 compounds, 0.25% hits; AID 1259249;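 active = mean growth activity at or below -80% and every replicate also at or below -80%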;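 note: 0% = DMSO wells and -100% = levofloxacin 16 µg/mL wells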
* hit, by the source's call; . = not tested or not shown; ! = not confirmed by another sample.

SMILES | Pf Dd2 growth | T cruzi growth | C diff HTS
CCC(=O)N1CCC2(CC1)CN(CC1CCCCC1)[C@@H](CO)c1c2c2ccc(OC)cc2n1C | -85* | . | 3
C[C@@H]1CN([C@@H](C)CO)C(=O)c2cc(NS(C)(=O)=O)ccc2O[C@@H](C)CCCCO[C@@H]1CN(C)C(=O)Cc1ccccc1 | . | 26 | 0
COc1ccc(C#Cc2ccc([C@@H]3[C@H](CO)N4CCCCN(C(=O)Nc5ccccc5)C[C@@H]34)cc2)cc1 | -73 | 78 | 60
OC[C@@H]1Nc2ccc(C#Cc3cccc(F)c3)cc2[C@@H]2NCC[C@H]12 | -91* | . | -98*
N#C[C@@H]1N[C@H](CO)[C@H]1c1ccc(C#CC2CCCC2)cc1 | -1 | 91 | -7
C[C@@H]1CN([C@@H](C)CO)C(=O)c2cc(NS(=O)(=O)c3cn(C)cn3)ccc2O[C@H]1CN(C)CC1CC1 | 13 | -39 | 1
Cc1ccccc1S(=O)(=O)N1CC[C@@H]2[C@H]1c1cc(-c3cccc(F)c3)ccc1N(C)[C@H]2CO | 7 | 46 | 25
COc1ccc(CN(C)C[C@@H]2Oc3c(NS(C)(=O)=O)cccc3C(=O)N([C@H](C)CO)C[C@H]2C)cc1 | -10 | -41 | 1
COc1ccc2c3c(n(C)c2c1)[C@@H](CO)NCC31CCN(C(=O)CC2CC2)CC1 | 24 | . | .
C[C@H]1CN([C@@H](C)CO)C(=O)c2cccc(NS(=O)(=O)c3ccc(Cl)cc3)c2O[C@@H]1CN(C)S(=O)(=O)c1cccs1 | -15 | 61 | -4
O=C(Nc1ccc(F)cc1)N1CCCCN2[C@H](CO)[C@H](c3ccc(C#CC4CC4)cc3)[C@H]2C1 | -40 | 70 | 54
C[C@H]1CN([C@@H](C)CO)C(=O)CCCn2cc(nn2)CO[C@@H]1CN(C)C(=O)Nc1ccc(N2CCN(C)CC2)cc1 | -7 | 7 | 1
C[C@H](CO)N1C[C@H](C)[C@@H](CN(C)CC2CCCCC2)Oc2ccc(NC(=O)Nc3ccc(F)cc3)cc2CC1=O | -90* | 50 | 19
CN(C)CC(=O)N[C@@H]1CC[C@@H](CCNC(=O)Nc2ccc(C(F)(F)F)cc2)O[C@@H]1CO | 8 | -43 | -100*
COc1ccc(S(=O)(=O)N(C)C[C@H]2Oc3c(NC(=O)Nc4ccc5c(c4)OCO5)cccc3C(=O)N([C@@H](C)CO)C[C@H]2C)cc1 | -86* | 1 | -4
C[C@@H]1CN([C@H](C)CO)S(=O)(=O)c2ccc(C3=CCCC3)cc2O[C@H]1CN(C)Cc1ccccn1 | -71 | . | 5
COc1ccc(CN(C)C[C@H]2OCCCC[C@H](C)Oc3ccc(NS(=O)(=O)c4ccc(F)cc4)cc3C(=O)N([C@H](C)CO)C[C@H]2C)cc1 | -60 | 74 | -7
COc1ccc2c3c(n(C)c2c1)[C@@H](CO)N(C(=O)CN(C)C)CC31CN(C(=O)C2CCC2)C1 | 33 | . | -5
O=C(N[C@@H]1CC[C@H](CCn2cc(C3CCCCC3)nn2)O[C@H]1CO)c1cccnc1 | -31 | . | -2
COc1ccc(CN(C)C[C@H]2OCCCC[C@H](C)Oc3ccc(NC(=O)Nc4ccc(F)cc4)cc3C(=O)N([C@@H](C)CO)C[C@H]2C)cc1 | -83* | 76 | 11
COc1ccc2c3c(n(C)c2c1)[C@@H](CO)N(CC1CCCC1)CC31CCN(C(=O)Nc2ccccc2)CC1 | -84* | . | 44
COc1ccc(C#Cc2ccc3c(c2)[C@H]2[C@H](CCN2C(=O)C2CCCC2)[C@@H](CO)N3)cc1 | -95* | . | 5
O=C(Nc1ccc(Cl)cc1)N[C@H]1CC[C@H](CCn2cc(Cc3ccccc3)nn2)O[C@@H]1CO | -27 | 30 | 7
COc1cc(CN2C[C@@H]3N[C@H](C2)C3c2ccc(-c3ccccc3C)cc2)cc(OC)c1 (stereo partly specified) | -55 | . | -99*
O=C(NC[C@H]1CC[C@@H]2[C@@H](CN2S(=O)(=O)c2ccccc2[N+](=O)[O-])O1)c1cccnc1 | -8 | . | -7
SMILES | Pf Dd2 growth | T cruzi growth | C diff HTS
C[C@H](CO)N1C[C@H](C)[C@H](CN(C)Cc2ccc(F)cc2)Oc2ncc(/C=C/c3ccccc3)cc2C1=O | -63 | . | 26
C[C@@H]1CN([C@@H](C)CO)C(=O)c2cc(NC(=O)Nc3ccc(C(F)(F)F)cc3)ccc2O[C@@H]1CN(C)Cc1ccccc1 | 15 | 15 | 34
COc1ccc2c3c([nH]c2c1)[C@H](CO)N(C)CC31CN(C(=O)c2ccccc2F)C1 | 10 | . | 0
COc1ccc(NC(=O)N(C)C[C@H]2Oc3ccc(NC(=O)Cn4cnnn4)cc3CC(=O)N([C@@H](C)CO)C[C@H]2C)cc1 | -43 | -17 | -4
COCCNC(=O)C[C@H]1C[C@H]2c3cc(NC(=O)c4ccc5c(c4)OCO5)ccc3O[C@H]2[C@H](CO)O1 | 16 | . | -1
Cc1noc(C)c1NC(=O)Nc1ccc2c(c1)C(=O)N([C@H](C)CO)C[C@H](C)[C@@H](CN(C)S(=O)(=O)c1ccc(Cl)cc1)OCCCC[C@@H](C)O2 | -11 | 3 | 1
CC(C)CC#Cc1cnc2c(c1)C(=O)N([C@@H](C)CO)C[C@@H](C)[C@@H](CN(C)C(=O)C1CCCCC1)O2 | 0 | 48 | 5
C[C@H]1CN([C@@H](C)CO)S(=O)(=O)c2ccc(C#CC(C)(C)O)cc2O[C@H]1CN(C)Cc1ccc(F)cc1 | 7 | . | .
O=C(O)[C@@H]1[C@@H](CO)[C@@H]2Cn3c(ccc(-c4cncnc4)c3=O)[C@@H]2N1C(=O)C1CCCCC1 | . | -14 | 6
C[C@@H]1CCCCO[C@@H](CN(C)C(=O)NC2CCCCC2)[C@@H](C)CN([C@@H](C)CO)C(=O)c2cc(N(C)C)ccc2O1 | . | -5 | -1
CCCC(=O)N1CC2(CN(C(=O)Nc3cccc(F)c3)C2)c2c(n(C)c3cc(OC)ccc23)[C@@H]1CO | -23 | . | 17
C[C@H]1CCCCO[C@H](CN(C)C(=O)CCCN(C)C)[C@@H](C)CN([C@@H](C)CO)C(=O)c2cc(NC(=O)Nc3ccc(C(F)(F)F)cc3)ccc2O1 | -38 | 35 | .
C[C@@H]1CN([C@@H](C)CO)C(=O)c2cc(NS(=O)(=O)c3ccccc3)ccc2O[C@@H](C)CCCCO[C@@H]1CN(C)C(=O)Nc1cccc2ccccc12 | -73 | . | .
C[C@@H]1CN([C@@H](C)CO)C(=O)c2cc(NC(=O)C3CC3)ccc2O[C@H]1CN(C)Cc1ccc(Cl)c(Cl)c1 | -11 | 57 | -4
COCC(=O)N(C)C[C@@H]1Oc2cc(C#CCN(C)C)ccc2S(=O)(=O)N([C@H](C)CO)C[C@H]1C | 4 | 25 | -3
